The panel holds about 79,000 compounds, 15% with a hit somewhere; the sample as a whole holds those more often. Active and inactive are the calls of the source. No stated cut-off is given here; in the data, active means growth inhibition above about 70%; inactive means the rest.
Assays:
[1] = NCI Yeast Anticancer Drug Screen. Data for the rad50 strain (AID 155);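 further: 0% = growth of vehicle-only cultures of the same strain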; conditions: S. cerevisiae rad50 strain growth inhibition; at 50.0 µM; active compounds read high
How it was run: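 Cells are treated with compound, grown, and their growth is then scored against vehicle-only cultures of the same repair-deficient yeast strain.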

[2] = NCI Yeast Anticancer Drug Screen. Data for the mec2-1 strain (AID 157); conditions: S. cerevisiae mec2-1 strain, at 50.0 µM, active compounds read high
How it was run: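 Growth inhibition is read against vehicle-treated controls after compound exposure of the mec2-1 yeast strain, which is defective in DNA damage repair or cell cycle control.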

[3] = NCI Yeast Anticancer Drug Screen. Data for the sgs1 mgt1 strain (AID 161);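 further: 0% = growth of cultures given vehicle only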; conditions: S. cerevisiae sgs1 mgt1 strain, at 50.0 µM, active compounds read high
How it was run: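 This yeast growth screen uses a strain with defined DNA-repair lesions; compound-treated growth is compared with vehicle-treated growth.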

[4] = NCI Yeast Anticancer Drug Screen. Data for the cln2 rad14 strain (AID 165);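 further: 0% = growth equal to vehicle treated cultures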; conditions: S. cerevisiae cln2 rad14 strain, at 50.0 µM, active compounds read high
How it was run: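 Growth inhibition, relative to vehicle-treated controls, is the read-out. The test organism is a yeast strain with defined genetic alterations, cln2 rad14.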

[5] = NCI Yeast Anticancer Drug Screen. Data for the bub3 strain (AID 167); conditions: S. cerevisiae bub3 mutant strain, at 50.0 µM, active compounds read high
How it was run: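 Part of a panel of yeast mutants defective in DNA damage repair or cell cycle regulation. Each strain is grown with compound, and inhibition is calculated relative to solvent-treated cultures.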

[6] = NCI Yeast Anticancer Drug Screen. Data for the mlh1 rad18 strain (AID 175); conditions: S. cerevisiae mlh1 rad18 strain growth inhibition; at 50.0 µM; active compounds read high
How it was run: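 Cells of a genetically altered yeast strain, deficient in DNA damage repair, were treated with compound. Their growth was then compared with that of vehicle-treated cultures to give inhibition.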

Measured: growth inhibition

NC(=O)c1cc([N+](=O)[O-])cc([N+](=O)[O-])c1
inactive: [1] 1.35% | [2] -16.2% | [3] 9.1% | [4] 0% | [5] 3.35% | [6] 14.8%

CC1=CC(=O)NP(=O)(Oc2ccc(C)cc2)N1 (stereo unspecified)
inactive: [1] -7.7% | [2] 16.1% | [3] -4.65% | [4] -0.75% | [5] -25.3% | [6] -4.4%

Nc1ccccc1C(=O)O
inactive: [1] 15.3% | [2] 18.4% | [3] 0.7% | [4] 8.6% | [5] 18.4% | [6] 3.8%

O=C1CC(=O)N(C2CCC(C3CCCCC3)CC2)C(=O)N1 (stereo unspecified)
inactive: [1] 14.1% | [2] 4.85% | [3] 27.5% | [4] 1.35% | [5] 22.3% | [6] 5.75%

COP(=O)(NC12CC3CC(CC(C3)C1)C2)OC
inactive: [1] -4.75% | [2] 5.45% | [3] -13.4% | [4] 15.7% | [5] -1.1% | [6] -16.7%

CCC1CC[N-]CC1.CCC1CC[N-]CC1.[Cl][Pt+2][Cl]
inactive: [1] -0.95% | [2] 14.8% | [4] -42.5% | [5] 18.1% | [6] 48.8%
active: [3] 73%

CCCCCCCCCCCCCC[As](=O)(O)O
inactive: [1] 6.4% | [2] 17.9% | [3] 21.3% | [4] 1.65% | [5] 4.5% | [6] 44.5%

N/N=C(\N)c1nn[nH]n1
inactive: [1] -9.55% | [2] -12.4% | [3] -12.7% | [4] -6.05% | [5] 12.9% | [6] -11.9%

CN(C)c1ccc(N=Nc2c([O-])ccc3ccccc23)cc1.[C-]#[O+].[C-]#[O+].[Ir]
inactive: [1] -7.05% | [2] -14.2% | [3] -30.2% | [4] 34% | [5] -10.2% | [6] -4.7%

COc1cc([N+](=O)[O-])ccc1[As](=O)(O)O
inactive: [1] 0% | [2] -4.1% | [3] 8.95% | [4] -63.5% | [5] 10.7% | [6] -1.05%

C#CCC1(OC(N)=O)CCCCC1
inactive: [1] 19.2% | [2] 14.8% | [3] -1.35% | [4] -38.2% | [5] 3.65% | [6] -16.6%

O=C1CCN2CCCC1C2 (stereo unspecified)
inactive: [1] -18.9% | [2] -21.3% | [3] -18.8% | [4] -4.15% | [5] -16.6% | [6] -43.8%

CCC1(Sc2ncnc3c2ncn3C2OC(CO)C(O)C2O)C(=O)NC(=O)NC1=O (stereo unspecified)
inactive: [1] 4.5% | [2] 2.7% | [3] -7.95% | [4] 16.9% | [5] -6.05% | [6] -7.2%

CC1CC2OC(=O)C(CN3CC3)C2CC2(C)C(O)CC(O)C12 (stereo unspecified)
inactive: [1] 32.2% | [2] 30.3% | [3] 32.5% | [4] -4.1% | [5] 10.3% | [6] 26.1%

CCC1(CC(C)(C)Cl)C(=O)NC(=O)NC1=O
inactive: [1] -4.55% | [2] -7.7% | [3] -21.4% | [4] -30.7% | [5] 3.45% | [6] -20%

C1=CC(N2CCOCC2)CC1 (stereo unspecified)
inactive: [1] -24.2% | [2] 30.2% | [3] 1.75% | [4] -45.5% | [5] -30.4% | [6] 2.25%

COCCCNCCCN1CC1
inactive: [1] 2.25% | [2] -4.4% | [3] -6.9% | [4] -22.7% | [5] -22.4% | [6] 10.1%

CCOP(=O)(CCC[N+](=O)[O-])OCC
inactive: [1] -12.1% | [2] -11.9% | [3] -18.7% | [4] -15.8% | [5] 1.35% | [6] -7.65%

CCN(CC)C(=S)SC1C(=O)NC(=O)NC1=O
inactive: [1] 23.3% | [2] -15.4% | [3] 20.1% | [4] 20.6% | [5] 1.9% | [6] 16.1%

CC1CCCN(C(c2ccccc2)C(O)c2ccccc2)C1 (stereo unspecified)
inactive: [1] 5.9% | [2] 1.35% | [3] 13.2% | [4] -19.4% | [5] 46.5% | [6] 7.6%

O=C1NC(=O)C(CC(Br)CBr)(c2ccccc2)C(=O)N1 (stereo unspecified)
inactive: [1] 16.6% | [2] -1.45% | [3] 20.8% | [4] 11.4% | [5] -0.75% | [6] 11.2%

CC(C)(C)NC(=O)CCl
inactive: [1] -9.6% | [2] -1.35% | [3] -6.1% | [4] -10.2% | [5] 7.45% | [6] -7.85%

COc1cccc(C=C(C#N)C#N)c1OC
inactive: [1] -9.8% | [2] -8.05% | [3] -3.35% | [4] 5.05% | [5] -3.8% | [6] 4.5%

CN(CCOC(=O)c1ccc(Br)cc1)[N+](=O)[O-]
inactive: [1] 8.9% | [2] 3.2% | [3] -6.25% | [4] 5.8% | [5] 38.9% | [6] 22.9%

Nc1ccc(S(=O)(=O)c2ccc(NCN3C(=O)NC(=O)C(=O)C3=O)cc2)cc1
inactive: [1] 24.9% | [2] 8.15% | [3] -11.4% | [4] 27.6% | [5] 13.6% | [6] 7.8%

COC1OC2COC(c3ccccc3)OC2C2N=C(N)N([N+](=O)[O-])C12OS(C)(=O)=O (stereo unspecified)
inactive: [1] -4.8% | [2] -5.4% | [3] -12.2% | [4] -21.1% | [5] -3.6% | [6] 3.75%

CCNC(=O)CCl
inactive: [1] 3.75% | [2] 1.2% | [3] 21.4% | [4] -2% | [5] -0.9% | [6] 10.4%

O=[N+]([O-])C(CO)CCC(CO)[N+](=O)[O-] (stereo unspecified)
inactive: [1] -6.6% | [2] -14% | [3] -3.9% | [4] -18.8% | [5] -15.7% | [6] -15.5%

O=C(OCCOc1ccccc1)C(Cl)(Cl)Cl
inactive: [1] -6.05% | [2] -7.1% | [3] 10.6% | [4] -8.8% | [5] 12.3% | [6] 3.25%

NC(=O)C(F)(F)Cl
inactive: [1] 12.8% | [2] 7.1% | [3] -20.4% | [4] 12.3% | [5] -28.8% | [6] -19.2%

CC1(C)CC(=O)CC(C)(C)C1
inactive: [1] -25.6% | [2] -12.2% | [3] -1.65% | [4] 4.35% | [5] -13.2% | [6] -11.2%

CC1(C)COP(=O)(c2ccccc2)N1 (stereo unspecified)
inactive: [1] -14.1% | [2] -21.4% | [3] -7.4% | [4] -24.4% | [5] -1.5% | [6] -3.1%

Nc1ccccc1C(=O)Oc1ccccn1
inactive: [1] 7.45% | [2] 8.9% | [3] -0.8% | [4] 13.6% | [5] -8.85% | [6] 6.35%

COc1ccc(NC2Oc3cc4c(cc3C(c3cc(OC)c(OC)c(OC)c3)C2C)OCO4)cc1 (stereo unspecified)
inactive: [1] -1.25% | [2] 18.9% | [3] 25.3% | [4] -13.2% | [5] 17.1% | [6] 12%

CN1C(=O)NC(C)(c2cccc(N(CCCl)CCCl)c2)C1=O (stereo unspecified)
inactive: [1] 5.5% | [2] 24.2% | [3] 10.8% | [4] 8.2% | [5] -13.9% | [6] 27.6%

O=C=Nc1ccccc1Cl
inactive: [1] 12.5% | [2] 3.1% | [3] -1.15% | [4] 5.45% | [5] 4.2% | [6] 5.15%

CCCCN1CCC2(CC1)COCc1ccccc12
inactive: [1] 57.2% | [2] 34.3% | [3] 42% | [4] 28.7% | [5] 54.9% | [6] 44.1%

COc1ccc2c3c1O[C@]1(C)C34CCN(C)C(C2)C42C=C[C@@]1(OC)c1c(O)ccc(O)c12
inactive: [1] 6.55% | [2] -13.2% | [3] -12.8% | [4] 7.9% | [5] -10.6% | [6] -0.9%

CCOC(=O)C(C(=O)OCC)P(=S)(S)c1ccccc1 (stereo unspecified)
inactive: [1] 6.2% | [2] -33.9% | [3] -11.2% | [4] 9.2% | [5] -9.6% | [6] -10.1%

COP(=O)(OC)OC.COP(=O)(OC)OC.COP(=O)(OC)OC.COP(=O)(OC)OC.COP(=O)(OC)OC.COP(=O)(OC)OC.[Mn+2].[O-][Cl+3]([O-])([O-])O
inactive: [1] 43% | [2] -35% | [3] -17.1% | [4] -14.9% | [5] -18.2% | [6] -9%

CC(C)OP(=O)(CP(=O)(OC(C)C)OC(C)C)OC(C)C.[CH3][Sn]([Br])([Br])[Br]
inactive: [1] -27.4% | [2] -23.6% | [3] -32.5% | [4] 6.7% | [5] -19.1% | [6] -23%
